Test results reported in PubChem BioAssay AID1259421 (Broad Institute, 2018).
Values joined by “and” are separate entries in the source; they are usually repeats but may differ in a detail not shown here. Identical values can stand only once. Among all 6,400 compounds or so, about 610 (9.5%) were called active. No stated cut-off is given here; in the data, active means activity change below about -70%; inconclusive means no clear call, values can overlap the other calls; inactive means above that. For the sample, actives were picked, then their nearest neighbours and some compounds at random. Some structures have more than one record in an assay (separate samples or runs), and their calls can disagree.

Test: Toxoplasma gondii ME49Luc growth in HeLa cells, luciferase, no IFN-y, primary screen (AID 1259421)
Conditions: T. gondii ME49Luc in HeLa, 72 h, stronger effect = lower value, concentration not given here

| Compound | activity change, negative = inhibition |
| --- | --- |
| C[C@]12CC[C@@H]3c4ccc(O)cc4CC[C@H]3[C@@H]1CCC2=O | -66.6% (inactive) and -57.7% (inactive) |
| N[C@H](Cc1cnc[nH]1)C(=O)O | 2.37% (inactive) |
| CCC[C@@H](N[C@@H](C)C(=O)N1[C@@H](C(=O)O)C[C@@H]2CCCC[C@@H]21)C(=O)OCC | 10.1% (inactive) |
| OC[C@H]1O[C@H](O)C[C@@H](O)[C@@H]1O | -36.7% (inactive) |
| CCCCOc1c(C(=O)c2c(F)cc(C)cc2F)cnc2n[nH]cc12 | -88.2% (active) |
| CN1CCN(CCC=C2c3ccccc3Sc3ccc(S(=O)(=O)N(C)C)cc32)CC1 | 25.4% (inactive) and 73.8% (inactive) |
| O=c1[nH]cnc2ccccc12 | 0.966% (inactive) and 1.04% (inactive) |
| C[n+]1cccc(C(=O)O)c1 | 14.5% (inactive) |
| CNc1cc(OC)c(C(=O)NC2CCN(Cc3ccccc3)C2C)cc1Cl (configuration not stated) | 3.06% (inactive) |
| C=C1[C@H]2CC[C@@]3(C)[C@H](c4ccoc4)OC(=O)C[C@]13O[C@H]1C[C@H](O)C(C)(C)[C@H](CC(=O)OC)[C@]12C | -4.68% (inactive) |
| COc1ccccc1OCC(O)CNC(C)C (configuration not stated) | 17.1% (inactive) and 3.92% (inactive) |
| CN(C)C(=O)COC(=O)Cc1ccc(OC(=O)c2ccc(N=C(N)N)cc2)cc1 | 0.553% (inactive) |
| C=CC(=O)Nc1cc2c(Nc3ccc(F)c(Cl)c3)ncnc2cc1OCCCN1CCOCC1 | -41.3% (inactive) |
| CC(=O)OCC(=O)[C@@]1(O)CCC2C3CCC4=CC(=O)C=C[C@]4(C)[C@@]3(Cl)[C@@H](Cl)C[C@@]21C (some centres not stated) | -0.235% (inactive) |
| Clc1ccc(CSC(Cn2ccnc2)c2ccc(Cl)cc2Cl)cc1 (configuration not stated) | -80.3% (active) and -86.4% (active) |
| COc1ccc2c3c1OC1CC(O)C=CC31CCN(C)C2 (configuration not stated) | 4.76% (inactive) |
| COc1ccc(C(=O)Nc2c(Cl)cncc2Cl)cc1OC1CCCC1 | 3.75% (inactive) |
| CC(CCCCC(=O)Nc1ccc(C(F)(F)F)cc1)NCCc1cnc[nH]1 (configuration not stated) | -0.447% (inactive) and -3.16% (inactive) |
| O=C(O)C1CC(O)CN1 (configuration not stated) | -0.806% (inactive) |

| Compound | activity change, negative = inhibition |
| --- | --- |
| O=C(NC1CCN(CCCCC2(C(=O)NCC(F)(F)F)c3ccccc3-c3ccccc32)CC1)c1ccccc1-c1ccc(C(F)(F)F)cc1 | -89% (active) |
| O=C(NOCC1CC1)c1ccc(F)c(F)c1Nc1ccc(I)cc1Cl | 11.9% (inactive) |
| CC(=O)c1c(O)c(C)c(O)c2c1OC1=CC(=O)C(C(C)=O)C(=O)[C@@]12C (some centres not stated) | 16.8% (inactive) |
| CCCCCCC(=O)OC1CC(C)(C)NC(C)(C)C1 | 10.7% (inactive) and -2.86% (inactive) |
| Clc1ccc(COC(Cn2ccnc2)c2ccc(Cl)cc2Cl)cc1 (configuration not stated) | -77.4% (active) and -87.9% (active) |
| N#C/C(=C\c1ccc(O)c(O)c1)C(=O)Nc1ccccc1 | 10% (inactive) and 2.22% (inactive) |
| Cc1ccc(O)c(N=Nc2ccccc2)n1 | 8.22% (inactive) and 3.77% (inactive) |
| Cc1cc(F)c(Nc2ncnc3cc(OCc4ccccc4)ccc23)cc1O | -65.2% (inactive) and -70.4% (active) |
| COc1ccc(-c2cc(=O)c3c(O)c(OC)c(OC)c(OC)c3o2)cc1OC | -10.2% (inactive) |
| CCOC(=O)[C@H](CCc1ccccc1)N[C@@H](C)C(=O)N(CC(=O)O)C1Cc2ccccc2C1 | 7.2% (inactive) |
| C[C@@H](O)CNC(C)(C)CC(=O)N[C@@H]1CCc2ccccc2N(Cc2ccc(-c3ccccc3-c3nn[nH]n3)cc2)C1=O | 8.07% (inactive) |
| CNc1cc(OC)c(C(=O)N[C@@H]2CCN(Cc3ccccc3)[C@@H]2C)cc1Cl (racemic) | 26% (inactive) |
| COc1ccc(Cn2ccc3ccc(C(=O)NO)cc32)cc1 | 1.1% (inactive) |
| CCC1=C[C@@H]2CN(C1)Cc1c([nH]c3ccccc13)[C@@](C(=O)OC)(c1cc3c(cc1OC)N(C)[C@H]1[C@@](O)(C(=O)OC)[C@H](OC(C)=O)[C@]4(CC)C=CCN5CC[C@]31[C@@H]54)C2 | -61.1% (inactive) |
| CCCCCCCCNC(C)C(O)c1ccc(SC(C)C)cc1 (configuration not stated) | -84.8% (active) and -78% (active) and 18.5% (inactive) |
| COC1CCN(C(=O)c2cc(Cc3n[nH]c(=O)c4ccccc34)ccc2F)CC1 | 11.9% (inactive) |
| CC(=O)OC[C@H]1O[C@@](COC(C)=O)(O[C@H]2O[C@H](COC(C)=O)[C@@H](OC(C)=O)[C@H](OC(C)=O)[C@H]2OC(C)=O)[C@@H](OC(C)=O)[C@@H]1OC(C)=O | 4.98% (inactive) |
| CC1(c2ccccc2)OC(C(=O)O)=CC1=O (configuration not stated) | 15.7% (inactive) |
